Test results taken from PubChem BioAssay (Tox21).
Values joined by “and” are separate entries in the source; they are usually repeats but may differ in a detail not shown here. Equal values may be shown once. Records with an inconclusive call do not appear. Active and inactive are the calls of the source. Calls come from the whole dose curve; as a rule, active = well fitted curve in the direction sought with a large enough effect in the repeat runs; inconclusive = weak or mixed curves; inactive = no such curve, though single readings can be large; an effect the other way counts as inactive or inconclusive.

What was measured:
[1] = qHTS RealTime-Glo MT Cell Viability Assay in HEK293 cells - 16 hour (AID 1224872); note: nearly all actives have a fitted effect of over 50% in size; note: potency is the fitted concentration of half-maximal effect
Outline: (§1)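 Luminescence generated by NanoLuc from substrate produced by living HEK293 cells served as the viability signal. Each value reflects the reading at its stated time point during continuous 40 h compound exposure at 37 C.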

[2] = qHTS RealTime-Glo MT Cell Viability Assay in HepG2 cells - 8 hour (AID 1224873); note: nearly all actives have a fitted effect of over 55% in size; note: potency is the fitted concentration of half-maximal effect
Outline: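 HepG2 cells mixed with RealTime-Glo MT reagents (NanoLuc plus cell-permeant prosubstrate) were seeded at 600 cells/well, incubated 5 h at 37 C/5% CO2, then pinned with compounds in DMSO; nonlytic luminescence tracked viability during 40 h treatment.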

[3] = A CellTox Green Cytotoxicity Assay to monitor cytotoxicity in HepG2 cells - 16 hour (AID 1224876); note: nearly all actives have a fitted effect of over 45% in size; note: potency is the fitted concentration of half-maximal effect
Outline: (§2)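 Real-time, homogeneous cytotoxicity readout: dead-cell DNA staining by CellTox Green in HepG2 monolayers, fluorescence measured at timed intervals up to 40 h of continuous compound exposure.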

[4] = qHTS RealTime-Glo MT Cell Viability Assay in HepG2 cells - 32 hour (AID 1224877); note: nearly all actives have a fitted effect of over 55% in size; note: potency is the fitted concentration of half-maximal effect
Outline: (§3)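 Tox21 10K library screened in qHTS format on HepG2 cells carrying RealTime-Glo reagents. Compounds were added after a 5 h preincubation, and the luminescent signal from continuous culture was measured repeatedly during 40 h treatment.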

[5] = A CellTox Green Cytotoxicity Assay to monitor cytotoxicity in HepG2 cells - 24 hour (AID 1224878); note: nearly all actives have a fitted effect of over 45% in size; note: potency is the fitted concentration of half-maximal effect
Outline: as §2

[6] = qHTS RealTime-Glo MT Cell Viability Assay in HEK293 cells - 0 hour (AID 1224880); note: top concentration of the series differs between compounds; nearly all actives have a fitted effect of over 45% in size
Outline: (§4)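 Nonlytic bioluminescent viability monitoring. HEK293 at 600 cells/well with reagent; 5 h settle; compound transfer by pintool; plates held at 37 C and read at set time points.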

[7] = A CellTox Green Cytotoxicity Assay to monitor cytotoxicity in HEK293 cells - 32 hour (AID 1224881); note: nearly all actives have a fitted effect of over 40% in size; note: potency is the fitted concentration of half-maximal effect
Outline: (§5)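 Cytotoxicity was tracked continuously in HEK293 cells by a DNA-binding dye excluded from viable cells. Compounds were transferred in DMSO 5 h after seeding; fluorescence was recorded at intervals up to 40 h.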

[8] = A CellTox Green Cytotoxicity Assay to monitor cytotoxicity in HepG2 cells - 0 hour (AID 1224882); note: nearly all actives have a fitted effect of over 35% in size
Outline: as §2

[9] = A CellTox Green Cytotoxicity Assay to monitor cytotoxicity in HEK293 cells - 8 hour (AID 1224884); note: nearly all actives have a fitted effect of over 35% in size; note: potency is the fitted concentration of half-maximal effect
Outline: as §5

[10] = qHTS RealTime-Glo MT Cell Viability Assay in HepG2 cells - 16 hour (AID 1224885); note: nearly all actives have a fitted effect of over 50% in size; note: potency is the fitted concentration of half-maximal effect
Outline: as §3

[11] = qHTS RealTime-Glo MT Cell Viability Assay in HEK293 cells - 8 hour (AID 1224887); note: nearly all actives have a fitted effect of over 50% in size; note: potency is the fitted concentration of half-maximal effect
Outline: as §4

[12] = A CellTox Green Cytotoxicity Assay to monitor cytotoxicity in HEK293 cells - 16 hour (AID 1224888); note: nearly all actives have a fitted effect of over 35% in size; note: potency is the fitted concentration of half-maximal effect
Outline: as §5

[13] = A CellTox Green Cytotoxicity Assay to monitor cytotoxicity in HepG2 cells - 8 hour (AID 1224890); note: nearly all actives have a fitted effect of over 45% in size; note: potency is the fitted concentration of half-maximal effect
Outline: as §2

[14] = qHTS assay to identify small molecule antagonists of the estrogen receptor alpha (ER-alpha) signaling pathway using the BG1 cell line in the presence of 0.1 nM 17-beta-estradiol - cell viability counter screen (AID 1259241); note: nearly all actives have a fitted effect of over 40% in size
Outline: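 Live-cell protease activity (CellTiter-Fluor fluorescence, 30 min) was read in the same wells after VM7Luc4E2 cells had been exposed to compounds with 0.1 nM 17beta-estradiol for 22 hr at 37C.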

[15] = A CellTox Green Cytotoxicity Assay to monitor cytotoxicity in HepG2 cells - 40 hour (AID 1224879); note: nearly all actives have a fitted effect of over 40% in size; note: potency is the fitted concentration of half-maximal effect
Outline: as §2

[16] = A CellTox Green Cytotoxicity Assay to monitor cytotoxicity in HepG2 cells - 32 hour (AID 1224883); note: nearly all actives have a fitted effect of over 50% in size; note: potency is the fitted concentration of half-maximal effect
Outline: as §2

[17] = qHTS RealTime-Glo MT Cell Viability Assay in HEK293 cells - 24 hour (AID 1224886); note: nearly all actives have a fitted effect of over 50% in size; note: potency is the fitted concentration of half-maximal effect
Outline: as §1

[18] = qHTS RealTime-Glo MT Cell Viability Assay in HepG2 cells - 0 hour (AID 1224889); note: nearly all actives have a fitted effect of over 50% in size
Outline: as §3

[19] = A CellTox Green Cytotoxicity Assay to monitor cytotoxicity in HEK293 cells - 24 hour (AID 1224875); note: nearly all actives have a fitted effect of over 45% in size; note: potency is the fitted concentration of half-maximal effect
Outline: as §5

[20] = qHTS RealTime-Glo MT Cell Viability Assay in HEK293 cells - 40 hour (AID 1224874); conditions: RealTime-Glo luminescence; max response: hits give low values; note: nearly all actives have a fitted effect of over 50% in size
Outline: as §4
% is set by controls: 0 for no effect and ±100 for the full control effect.

CC[N+](CC)(CC)CCOc1ccc(/C=C/c2ccccc2)cc1
active: Potency [4] 26.8 µM | Potency [7] 6.74 µM
inactive: Potency [1] | Potency [2] | Potency [3] | Potency [5] | Potency [6] | Potency [8] | Potency [9] | Potency [10] | Potency [11] | Potency [12] | Potency [13] | Potency [14]

O=C(/C=C/c1ccccc1)OC/C=C/c1ccccc1
inactive: Potency [1] | Potency [2] | Potency [3] | Potency [5] | Potency [15] | Potency [6] | Potency [7] | Potency [8] | Potency [16] | Potency [10] | Potency [17] | Potency [12] | Potency [18] | Potency [13] | Potency [14]

COc1ccc(-c2coc3cc(O)ccc3c2=O)cc1
inactive: Potency [1] | Potency [2] | Potency [19] | Potency [3] | Potency [4] | Potency [5] | Potency [15] | Potency [7] | Potency [8] | Potency [16] | Potency [9] | Potency [10] | Potency [11] | Potency [18] | Potency [13] | Potency [14]

Cc1c(F)c(N2CCNC(C)C2)cc2c1c(=O)c(C(=O)O)cn2C1CC1 (stereo not drawn)
inactive: Potency [1] | Potency [2] | Potency [3] | Potency [4] | Potency [5] | Potency [15] | Potency [6] | Potency [8] | Potency [16] | Potency [9] | Potency [10] | Potency [17] | Potency [11] | Potency [12] | Potency [18] | Potency [13] | Potency [14]

CCc1oc2ccccc2c1C(=O)c1cc(I)c(O)c(I)c1
inactive: Potency [1] | max response [20] -23.8% | Potency [19] | Potency [3] | Potency [4] | Potency [5] | Potency [15] | Potency [6] | Potency [7] | Potency [8] | Potency [16] | Potency [9] | Potency [10] | Potency [17] | Potency [11] | Potency [18] | Potency [13] | Potency [14]

Cc1ccc(C(C)C)cc2c(C)ccc1-2
inactive: Potency [1] | Potency [2] | Potency [3] | Potency [4] | Potency [5] | Potency [15] | Potency [6] | Potency [7] | Potency [8] | Potency [16] | Potency [9] | Potency [10] | Potency [17] | Potency [11] | Potency [12] | Potency [18] | Potency [13] | Potency [14]

[Cu+]
inactive: Potency [1] | Potency [2] | Potency [19] | Potency [3] | Potency [5] | Potency [15] | Potency [6] | Potency [7] | Potency [8] | Potency [16] | Potency [9] | Potency [10] | Potency [11] | Potency [18] | Potency [13]
active: Potency [4] 49 µM

Nc1cc(Cl)c(O)c(Cl)c1
active: Potency [11] 43.6 µM
inactive: Potency [1] | max response [20] -1.5% | Potency [19] | Potency [3] | Potency [4] | Potency [5] | Potency [15] | Potency [6] | Potency [7] | Potency [8] | Potency [16] | Potency [9] | Potency [10] | Potency [12] | Potency [13] | Potency [14]

CN1CCCCC1CCN1c2ccccc2Sc2ccc(S(C)=O)cc21 (stereo not drawn)
inactive: Potency [1] | Potency [2] | Potency [19] | Potency [3] | Potency [4] | Potency [6] | Potency [8] | Potency [9] | Potency [10] | Potency [11] | Potency [12] | Potency [18] | Potency [13]

COc1ccc2c(c1)c(CC(=O)OC/C=C(\C)CC/C=C(\C)CCC=C(C)C)c(C)n2C(=O)c1ccc(Cl)cc1
inactive: Potency [1] | max response [20] -0.256% | Potency [19] | Potency [3] | Potency [4] | Potency [5] | Potency [15] | Potency [6] | Potency [7] | Potency [8] | Potency [16] | Potency [10] | Potency [17] | Potency [12] | Potency [18] | Potency [13] | Potency [14]

OC[C@H]1O[C@H](O[C@H]2O[C@H](CO)[C@@H](O)[C@H](O)[C@H]2O)[C@H](O)[C@@H](O)[C@@H]1O
inactive: Potency [1] | Potency [2] | Potency [19] | Potency [3] | Potency [5] | Potency [15] | Potency [6] | Potency [8] | Potency [16] | Potency [9] | Potency [10] | Potency [11] | Potency [18] | Potency [13] | Potency [14]

CC1=CCC(=C(C)C)CC1
inactive: Potency [1] | Potency [2] | Potency [19] | Potency [3] | Potency [5] | Potency [15] | Potency [6] | Potency [7] | Potency [8] | Potency [16] | Potency [9] | Potency [10] | Potency [17] | Potency [11] | Potency [12] | Potency [18] | Potency [13]

CC1(C)CC(O)CC(C)(C)N1
inactive: Potency [1] | max response [20] -4.64% | Potency [19] | Potency [3] | Potency [4] | Potency [5] | Potency [15] | Potency [6] | Potency [7] | Potency [8] | Potency [16] | Potency [9] | Potency [10] | Potency [17] | Potency [11] | Potency [18] | Potency [13]

C#CC1(O)CC[C@H]2[C@@H]3CCC4=CCCC[C@@H]4[C@H]3CC[C@@]21C (stereo partly drawn)
inactive: Potency [6] | Potency [8] | Potency [18] | Potency [14]
active: Potency [1] 19.5 µM and 21.3 µM | Potency [2] 21.3 µM | Potency [19] 21.9 µM and 21.3 µM | Potency [3] 34.7 µM and 19 µM | Potency [5] 34.7 µM and 19 µM | Potency [15] 38.9 µM and 21.3 µM | Potency [7] 24.5 µM and 21.3 µM | Potency [16] 34.7 µM and 19 µM | Potency [9] 17.4 µM and 23.9 µM | Potency [10] 23.9 µM | Potency [17] 17.4 µM and 16.9 µM | Potency [11] 21.3 µM | Potency [12] 24.5 µM and 21.3 µM | Potency [13] 24.5 µM and 21.3 µM
